Test results taken from PubChem BioAssay (Tox21).
Inconclusive results are not listed. Calls of active or inactive are those of the source. Unless noted, the call rests on the fitted dose curve; in most records, active means well fitted curve in the direction sought with a large enough effect in the repeat runs; inconclusive means weak or mixed curves; inactive means no such curve, though single readings can be large; an effect the other way counts as inactive or inconclusive.

Tests used:
[1] = target: Luciferin 4-monooxygenase (Photinus pyralis) (UniProt P08659); experiment: qHTS assay to identify small molecule inhibitors of firefly luciferase (AID 1224835); further: nearly all actives have a fitted effect of over 25% in size; further: potency means the concentration at half of the fitted maximal effect
Method in brief: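 Inhibition of purified Photinus luciferase is measured by luminescence. Substrate levels (D-luciferin, ATP) sit at their KM values. Each compound is tested in a concentration series.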

[2] = qHTS assay to identify small molecule agonists of the constitutive androstane receptor (CAR) signaling pathway - cell viability counter screen (AID 1224836); further: nearly all actives have a fitted effect of over 45% in size
Method in brief: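 HepG2 cells stably carrying hCAR and a CYP2B6-2.2kb reporter; 15-concentration compounds plus PK11195 (final 0.75 uM), 23 hr at 37 C/5% CO2. Viability read by CellTiter-Fluor fluorescence.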

[3] = qHTS assay to identify small molecule antagonists of the constitutive androstane receptor (CAR) signaling pathway - cell viability counter screen (AID 1224837); further: nearly all actives have a fitted effect of over 45% in size
Method in brief: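 Fluorescence from CellTiter-Fluor served as the viability signal. Human hepatoma HepG2 cells stably bearing hCAR and CYP2B6-2.2kb received compound plus CITCO (50 nM final) for 23 hr.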

[4] = target: Nuclear receptor subfamily 1 group I member 3 (Homo sapiens) (UniProt Q14994); experiment: qHTS assay to identify small molecule antagonists of the constitutive androstane receptor (CAR) signaling pathway (AID 1224838);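 further: HepG2 cells stably expressing hCAR with CYP2B6 luciferase reporter stimulated by CITCO; nearly all actives have a fitted effect of over 40% in size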
Method in brief: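 Quantitative HTS in double-stable HepG2-CYP2B6-hCAR cells. After 4 h plating, cells get compound (15 concentrations) and CITCO at 50 nM final, incubate 24 h at 37 C, then ONE-Glo luminescence is read.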

[5] = qHTS assay to identify small molecule antagonists of the estrogen related receptor signaling pathway with the pleiotropic PPARgamma coactivator (PGC) from Tox21 10K library - cell viability counter screen (AID 1224840; active means well fitted cell-killing curve with a large enough effect in the repeat runs, not every such curve was filed as active; further: nearly all actives have a fitted effect of over 40% in size)
Method in brief: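 Compounds in DMSO, alongside positive and negative controls, were pinned onto PGC/ERR cells (2,000 per well). Exposure lasted 17.5 hours at 37 C, followed by a 30-minute CellTiter-Fluor incubation and fluorescence reading.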

[6] = qHTS assay to identify small molecule antagonists of the estrogen related receptor signaling pathway with the pleiotropic PPARgamma coactivator (PGC) from Tox21 10K library (AID 1224841; call rule not given here; further: actives are mostly falling curves and most rising ones were filed inactive; nearly all actives have a fitted effect of over 50% in size)
Method in brief: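 Compound exposure ran 18 hours at 37 C in PGC/ERR cells (2,000/well) that had first rested 6 hours in a 37 C/5% CO2 incubator. Luciferase activity was then detected with One-Glo after a 30-minute room-temperature step.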

[7] = qHTS assay to identify small molecule agonists of the estrogen related receptor signaling pathway with the pleiotropic PPARgamma coactivator (PGC) from Tox21 10K library (AID 1224842); further: nearly all actives have a fitted effect of over 15% in size
Method in brief: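 Luminescence from One-Glo (30 min, room temperature) measured after PGC/ERR cells had 18 h at 37 C with pinned compound (23 nL in DMSO). Cells had been seeded at 2,000 per well and pre-incubated 6 h.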

[8] = target: Thyrotropin receptor (Homo sapiens) (UniProt P16473); experiment: qHTS assay to identify small molecule agonists of the thyroid stimulating hormone receptor (TSHR) signaling pathway (AID 1224843; calls by dose curve; further: nearly all actives have a fitted effect of over 45% in size)
Method in brief: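 Screening of the Tox21 10K collection used HEK293 cells engineered with TSHR at 800 cells per well. After a 30-min room-temperature compound exposure, HTRF cAMP reagents were added and fluorescence recorded 1 h later.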

[9] = qHTS assay to identify small molecule agonists of the hypoxia (HIF-1) signaling pathway - cell viability counter screen (AID 1224844; calls by dose curve; further: nearly all actives have a fitted effect of over 50% in size)
Method in brief: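 Luminescent ATP content (CellTiter-Glo, 30 min, room temperature) served as the viability measure in HRE-bla ME-180 cells exposed to compounds for 17 hrs in low-serum medium (0.5% dialyzed FBS).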

[10] = qHTS assay to identify small molecule agonists of H2AX (AID 1224845; active means well fitted activation curve with a large enough effect in the signal ratio in the repeat runs, not every such curve was filed as active; the % refers to the signal ratio)
Method in brief: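 Phospho-H2AX Ser139 measured by HTRF (ex 320 nm; em 665 and 620 nm) after 24 hr antibody incubation. Compounds, 15 concentrations, 0.76% DMSO, were applied to CHO-K1 cells for 3hr at 37C before lysis.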

[11] = qHTS assay to identify small molecule agonists of the hypoxia (HIF-1) signaling pathway (AID 1224846; active means well fitted activation curve with a large enough effect in the signal ratio in the repeat runs, not every such curve was filed as active; the % refers to the signal ratio)
Method in brief: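 Measured by blue/green FRET after loading CCF4-AM: beta-lactamase expressed from a hypoxia response element in ME-180 cells. Test agents were delivered in DMSO and left 17 hrs; cells had been plated 5 hrs earlier in low-serum (0.5% dialyzed FBS) medium.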

[12] = qHTS assay to identify small molecule agonists of the estrogen related receptor (ERR) signaling pathway from Tox21 library (AID 1224849; calls by dose curve; further: nearly all actives have a fitted effect of over 15% in size); conditions: ERR reporter cell line, ONE-Glo luciferase, 18 h; at 92.4 µM (top of the series)
Method in brief: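 We plated ERR reporter cells, waited 6 h, added compounds in DMSO by pin tool and incubated them 18 h at 37 C. ONE-Glo was then added and luminescence read after 30 min.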

[13] = qHTS RealTime-Glo MT Cell Viability Assay in HepG2 cells - 24 hour (AID 1224867); further: nearly all actives have a fitted effect of over 50% in size
Method in brief: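 Cell number in HepG2 cultures estimated from NanoLuc luminescence generated by metabolic reduction of a prosubstrate by living cells. The homogeneous, nonlytic format allowed repeated reads at 0, 8, 16, 24, 32 and 40 h of compound exposure.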

[14] = qHTS RealTime-Glo MT Cell Viability Assay in HepG2 cells - 40 hour (AID 1224870); further: nearly all actives have a fitted effect of over 50% in size
Method in brief: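 Real-time viability: cells seeded at 600 per well together with NanoLuc and cell-permeant prosubstrate, compounds added after 5 h incubation. Luminescence tracked at 0, 8, 16, 24, 32 and 40 h of exposure.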

[15] = qHTS RealTime-Glo MT Cell Viability Assay in HEK293 cells - 32 hour (AID 1224868)
Method in brief: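 Homogeneous bioluminescent viability format in HEK293 cells (600 cells/well). Following 5 h at 37 C/5% CO2, 23 nL compound was pintooled; the signal was measured repeatedly during 40 h incubation.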

[16] = A CellTox Green Cytotoxicity Assay to monitor cytotoxicity in HEK293 cells - 0 hour (AID 1224869); further: nearly all actives have a fitted effect of over 50% in size
Method in brief: (§1)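 Each value comes from one timepoint of a single continuous run in which HEK293 cells with CellTox Green were exposed to compound for up to 40 h at 37 C, dye fluorescence rising with cell death.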

[17] = A CellTox Green Cytotoxicity Assay to monitor cytotoxicity in HEK293 cells - 40 hour (AID 1224871); further: nearly all actives have a fitted effect of over 45% in size
Method in brief: as §1

[18] = target: Nuclear receptor subfamily 1 group I member 3 (Homo sapiens) (UniProt Q14994); experiment: qHTS assay to identify small molecule agonists of the constitutive androstane receptor (CAR) signaling pathway (AID 1224839); further: nearly all actives have a fitted effect of over 15% in size; further: potency means the concentration at half of the fitted maximal effect;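 on activation: HepG2 cells stably carrying human CAR and a CYP2B6 luciferase reporter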
Method in brief: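 HepG2 cells stably co-transfected with hCAR and a CYP2B6-2.2kb luciferase reporter; compounds at 15 concentrations with 0.75 uM PK11195 present. After 24 hr at 37 C, luciferase read by ONE-Glo luminescence.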

[19] = qHTS assay to identify small molecule agonists of H2AX - cell viability counter screen (AID 1224847; calls by dose curve; further: nearly all actives have a fitted effect of over 30% in size; further: potency means the concentration at half of the fitted maximal effect)
Method in brief: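 CHO-K1 cells plated overnight at 37C, then exposed 3 h at 37C to compounds at 15 concentrations (0.76% DMSO final). Viability by CellTiter-Glo luminescence after 30 min at room temperature.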

[20] = qHTS assay to identify small molecule antagonists of the estrogen related receptor (ERR) signaling pathway from Tox21 library (AID 1224848); further: nearly all actives have a fitted effect of over 50% in size
Method in brief: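 Antagonist-mode screen of the Tox21 10K library in an NTP-provided ERR reporter cell line; 18 h compound exposure at 37 C, luminescence measured with ONE-Glo.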
On the % scale 0 is the no-effect control and ±100 the full control effect.

Sequence of Luciferin 4-monooxygenase (Photinus pyralis) (P08659 whole entry, looked up): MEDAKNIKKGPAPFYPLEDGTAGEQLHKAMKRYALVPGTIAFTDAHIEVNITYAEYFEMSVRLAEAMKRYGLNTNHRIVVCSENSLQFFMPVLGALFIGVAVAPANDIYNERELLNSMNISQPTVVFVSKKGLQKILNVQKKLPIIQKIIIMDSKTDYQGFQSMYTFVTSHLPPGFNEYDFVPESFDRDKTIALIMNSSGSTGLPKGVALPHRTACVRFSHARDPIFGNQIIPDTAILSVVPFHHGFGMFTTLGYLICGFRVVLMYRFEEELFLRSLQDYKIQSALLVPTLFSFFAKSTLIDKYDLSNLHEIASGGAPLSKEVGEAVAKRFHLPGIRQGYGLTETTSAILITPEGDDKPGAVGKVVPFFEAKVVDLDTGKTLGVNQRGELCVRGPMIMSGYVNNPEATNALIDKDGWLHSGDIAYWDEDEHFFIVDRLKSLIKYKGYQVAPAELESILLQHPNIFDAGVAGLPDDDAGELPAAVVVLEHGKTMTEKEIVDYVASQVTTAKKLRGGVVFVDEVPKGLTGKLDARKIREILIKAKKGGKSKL
Sequence of Thyrotropin receptor (Homo sapiens) (P16473 whole entry, looked up): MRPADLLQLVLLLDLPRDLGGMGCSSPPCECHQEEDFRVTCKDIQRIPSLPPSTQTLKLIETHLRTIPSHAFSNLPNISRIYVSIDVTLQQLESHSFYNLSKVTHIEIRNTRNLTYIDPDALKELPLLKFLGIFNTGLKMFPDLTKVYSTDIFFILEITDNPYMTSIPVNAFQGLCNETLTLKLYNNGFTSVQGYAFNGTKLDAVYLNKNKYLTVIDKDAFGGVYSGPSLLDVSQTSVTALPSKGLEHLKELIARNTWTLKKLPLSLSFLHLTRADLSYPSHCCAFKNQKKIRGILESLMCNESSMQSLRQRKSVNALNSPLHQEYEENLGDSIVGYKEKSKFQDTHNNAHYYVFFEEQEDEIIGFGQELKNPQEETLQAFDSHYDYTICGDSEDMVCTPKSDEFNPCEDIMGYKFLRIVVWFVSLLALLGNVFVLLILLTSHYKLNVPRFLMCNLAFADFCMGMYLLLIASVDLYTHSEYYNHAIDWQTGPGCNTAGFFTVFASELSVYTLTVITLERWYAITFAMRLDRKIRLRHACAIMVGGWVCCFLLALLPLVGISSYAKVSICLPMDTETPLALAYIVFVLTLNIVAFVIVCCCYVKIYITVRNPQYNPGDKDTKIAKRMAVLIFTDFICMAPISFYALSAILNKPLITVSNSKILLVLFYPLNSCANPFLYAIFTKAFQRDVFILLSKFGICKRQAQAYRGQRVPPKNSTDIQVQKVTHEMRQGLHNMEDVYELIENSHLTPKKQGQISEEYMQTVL
Sequence of Nuclear receptor subfamily 1 group I member 3 (Homo sapiens) (Q14994 whole entry, looked up): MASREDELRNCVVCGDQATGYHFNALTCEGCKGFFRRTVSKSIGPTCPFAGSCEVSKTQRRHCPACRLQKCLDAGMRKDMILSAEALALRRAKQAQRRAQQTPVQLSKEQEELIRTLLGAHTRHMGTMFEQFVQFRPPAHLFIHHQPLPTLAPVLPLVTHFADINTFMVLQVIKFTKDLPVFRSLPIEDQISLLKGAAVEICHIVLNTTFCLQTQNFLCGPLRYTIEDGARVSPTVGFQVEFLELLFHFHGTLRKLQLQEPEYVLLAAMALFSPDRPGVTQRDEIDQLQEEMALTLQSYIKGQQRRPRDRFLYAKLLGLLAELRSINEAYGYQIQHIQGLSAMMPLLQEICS

C[Si](Cl)(c1ccccc1)c1ccccc1
inactive: Potency [1] | Potency [2] | Potency [3] | Potency [4] | Potency [5] | Potency [6] | Potency [7] | Potency [8] | Potency [9] | Potency [10] | Potency [11] | activity change, positive = activation [12] -19% | Potency [13] | Potency [14]

O=C(O)Cc1ccccc1Nc1c(Cl)cccc1Cl
inactive: Potency [1] | Potency [2] | Potency [3] | Potency [4] | Potency [5] | Potency [8] | Potency [9] | Potency [10] | Potency [11] | Potency [13] | Potency [15] | Potency [16] | Potency [14] | Potency [17]

Nc1nc(N)nc(-c2cc(Cl)ccc2Cl)n1
inactive: Potency [1] | Potency [2] | Potency [3] | Potency [4] | Potency [18] | Potency [5] | Potency [9] | Potency [10] | Potency [11] | Potency [13] | Potency [15] | Potency [16] | Potency [14] | Potency [17]

C=CCCC(=O)/C=C/C1C(C)=CCCC1(C)C (stereo unspecified)
active: Potency [19] 89.8 µM
inactive: Potency [1] | Potency [2] | Potency [3] | Potency [4] | Potency [5] | Potency [11] | Potency [13] | Potency [15] | Potency [16] | Potency [14]

CCOC(=O)Cn1cccc1-c1nc(-c2ccc(OC)cc2)c(-c2ccc(OC)cc2)s1
inactive: Potency [1] | Potency [2] | Potency [3] | Potency [4] | Potency [5] | Potency [9] | Potency [19] | Potency [15] | Potency [16] | Potency [17]

C#Cc1ccc(-c2ccccc2F)cc1
active: Potency [1] 30.9 µM
inactive: Potency [2] | Potency [3] | Potency [4] | Potency [18] | Potency [5] | Potency [9] | Potency [10] | Potency [11] | Potency [19] | Potency [13] | Potency [15] | Potency [16] | Potency [14] | Potency [17]

CC(C)OC(=O)C(O)(CC(=O)O)CC(=O)O
inactive: Potency [1] | Potency [2] | Potency [3] | Potency [4] | Potency [5] | Potency [6] | Potency [7] | Potency [8] | Potency [9] | Potency [10] | Potency [11] | Potency [19] | Potency [20] | activity change, positive = activation [12] 4.45% | Potency [13] | Potency [16] | Potency [14] | Potency [17]

CCC(CC)(CC(=O)Nc1cccc(/C=C/c2nc(C3CCC3)cs2)c1)C(=O)O
inactive: Potency [2] | Potency [3] | Potency [4] | Potency [5] | Potency [9] | Potency [10] | Potency [11] | Potency [19] | Potency [13] | Potency [16] | Potency [14] | Potency [17]
active: Potency [1] 2.75 µM | Potency [18] 23.7 µM

O=C(/C=C/c1ccccc1)OC/C=C/c1ccccc1
active: Potency [1] 71 µM
inactive: Potency [2] | Potency [3] | Potency [4] | Potency [5] | Potency [6] | Potency [9] | Potency [10] | Potency [11] | Potency [19] | Potency [20] | activity change, positive = activation [12] 3.92% | Potency [13] | Potency [15] | Potency [16] | Potency [14]
